Test results: article PMC11006913
Residue numbers refer to the chain shown, from its start.

Tests used:
Assay in all cases: PBM; 200 nM protein, PBS
Conditions in all cases: dsDNA, one strand shown
[1] = target: T1, VENTX (Homo sapiens, UniProt O95231 78-163, R121Q)
T1 sequence: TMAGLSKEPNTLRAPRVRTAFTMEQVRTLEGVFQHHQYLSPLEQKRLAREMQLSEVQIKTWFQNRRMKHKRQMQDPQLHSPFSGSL

[2] = target: T2, NKX2-6 (Homo sapiens, UniProt A6NCS4 118-204)
T2 sequence: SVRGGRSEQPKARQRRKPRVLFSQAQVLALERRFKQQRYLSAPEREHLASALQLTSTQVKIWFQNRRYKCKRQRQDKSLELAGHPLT

[3] = target: HOXB9 (Homo sapiens, UniProt P17482 171-250, T197M)
[4] = target: HOXC9 (Homo sapiens, UniProt P31274 178-260, K195R)
[5] = target: HOXA7 (Homo sapiens, UniProt P31268 116-202)
[6] = target: HOXC10 (Homo sapiens, UniProt Q9NYD6 254-340)
[7] = target: HOXB6 (Homo sapiens, UniProt P17509 132-218, K202E)
[8] = target: HOXC9 (Homo sapiens, UniProt P31274 178-260)
[9] = target: HOXC9 (Homo sapiens, UniProt P31274 178-260, R193K)
[10] = target: HOXC10 (Homo sapiens, UniProt Q9NYD6 254-340, K271E)
[11] = target: HOXC9 (Homo sapiens, UniProt P31274 178-260, R222W)
[12] = target: HOXA7 (Homo sapiens, UniProt P31268 116-202, W177C)
[13] = target: HOXB6 (Homo sapiens, UniProt P17509 132-218)
[14] = target: HOXA4 (Homo sapiens, UniProt Q00056 201-287, W262R)
[15] = target: T3, VENTX (Homo sapiens, UniProt O95231 78-163, Y115F)
T3 sequence: T1 sequence with Y38F, Q44R

[16] = target: HOXA2 (Homo sapiens, UniProt O43364 129-215, R185T)
[17] = target: HOXA4 (Homo sapiens, UniProt Q00056 201-287, R217L)
[18] = target: PITX2 (Homo sapiens, UniProt Q99697 72-157)
[19] = target: HOXA2 (Homo sapiens, UniProt O43364 129-215, R185K)
[20] = target: HOXA4 (Homo sapiens, UniProt Q00056 201-287)
[21] = target: HOXA2 (Homo sapiens, UniProt O43364 129-215, Y150S)
[22] = target: HOXA4 (Homo sapiens, UniProt Q00056 201-287, W262F)
[23] = target: HOXA2 (Homo sapiens, UniProt O43364 129-215)
[24] = target: HOXB9 (Homo sapiens, UniProt P17482 171-250)
[25] = target: HOXD13 (Homo sapiens, UniProt P35453 263-343, T313R)
[26] = target: HOXD13 (Homo sapiens, UniProt P35453 263-343)
[27] = target: HOXD13 (Homo sapiens, UniProt P35453 263-343, T313A)
[28] = target: HOXB9 (Homo sapiens, UniProt P17482 171-250, R186Q)
[29] = target: T4, VENTX (Homo sapiens, UniProt O95231 78-163)
T4 sequence: T1 sequence with Q44R

[30] = target: VAX1 (Homo sapiens, UniProt Q5SQQ9 86-172)
[31] = target: VAX1 (Homo sapiens, UniProt Q5SQQ9 86-172, T142I)
[32] = target: VAX1 (Homo sapiens, UniProt Q5SQQ9 86-172, K157R)
[33] = target: CRX (Homo sapiens, UniProt O43186 26-111, R41L)
[34] = target: ALX4 (Homo sapiens, UniProt Q9H161 200-286, Q225E)
Chain of ALX4 (Q9H161 200-286 Q225E): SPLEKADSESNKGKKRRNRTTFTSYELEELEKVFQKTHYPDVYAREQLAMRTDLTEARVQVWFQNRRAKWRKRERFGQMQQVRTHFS

Chain of HOXC9 (Homo sapiens, UniProt P31274 178-260, R193K) (P31274 178-260 R193K): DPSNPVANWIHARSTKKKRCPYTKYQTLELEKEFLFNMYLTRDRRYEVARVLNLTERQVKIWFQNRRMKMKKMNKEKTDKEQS
Chain of HOXC9 (Homo sapiens, UniProt P31274 178-260, K195R) (P31274 178-260 K195R): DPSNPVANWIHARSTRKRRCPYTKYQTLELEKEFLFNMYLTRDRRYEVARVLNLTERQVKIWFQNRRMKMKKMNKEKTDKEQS
Chain of HOXC9 (Homo sapiens, UniProt P31274 178-260) (P31274 178-260): as the sequence (P31274 178-260 R193K) above, with K16R counted along it
Chain of HOXB9 (Homo sapiens, UniProt P17482 171-250) (P17482 171-250): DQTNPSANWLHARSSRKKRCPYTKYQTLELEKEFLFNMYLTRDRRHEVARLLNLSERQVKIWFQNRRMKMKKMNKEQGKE
Chain of HOXC10 (Homo sapiens, UniProt Q9NYD6 254-340, K271E) (Q9NYD6 254-340 K271E): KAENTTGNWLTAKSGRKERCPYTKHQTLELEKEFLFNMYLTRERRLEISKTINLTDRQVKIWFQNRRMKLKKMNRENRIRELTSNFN
Chain of HOXC10 (Homo sapiens, UniProt Q9NYD6 254-340) (Q9NYD6 254-340): as the sequence (Q9NYD6 254-340 K271E) above, with E18K counted along it
Chain of HOXB9 (Homo sapiens, UniProt P17482 171-250, T197M) (P17482 171-250 T197M): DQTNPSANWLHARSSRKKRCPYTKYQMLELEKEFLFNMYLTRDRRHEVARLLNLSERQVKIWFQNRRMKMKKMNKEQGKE
Chain of HOXB9 (Homo sapiens, UniProt P17482 171-250, R186Q) (P17482 171-250 R186Q): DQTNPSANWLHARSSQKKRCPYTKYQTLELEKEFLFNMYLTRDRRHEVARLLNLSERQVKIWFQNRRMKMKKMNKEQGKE
Chain of HOXC9 (Homo sapiens, UniProt P31274 178-260, R222W) (P31274 178-260 R222W): as the sequence (P31274 178-260 R193K) above, with K16R, R45W counted along it
Chain of HOXA7 (Homo sapiens, UniProt P31268 116-202) (P31268 116-202): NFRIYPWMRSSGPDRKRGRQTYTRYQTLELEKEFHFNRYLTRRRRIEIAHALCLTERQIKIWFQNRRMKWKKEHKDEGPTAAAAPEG
Chain of HOXA4 (Homo sapiens, UniProt Q00056 201-287) (Q00056 201-287): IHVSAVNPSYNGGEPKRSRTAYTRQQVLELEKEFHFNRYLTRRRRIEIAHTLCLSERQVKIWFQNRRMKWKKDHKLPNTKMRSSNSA
Chain of HOXA4 (Homo sapiens, UniProt Q00056 201-287, R217L) (Q00056 201-287 R217L): as the sequence (Q00056 201-287) above, with R17L counted along it
Chain of HOXD13 (Homo sapiens, UniProt P35453 263-343, T313A) (P35453 263-343 T313A): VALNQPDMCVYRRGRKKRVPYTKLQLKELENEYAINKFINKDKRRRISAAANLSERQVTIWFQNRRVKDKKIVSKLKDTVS
Chain of HOXB6 (Homo sapiens, UniProt P17509 132-218) (P17509 132-218): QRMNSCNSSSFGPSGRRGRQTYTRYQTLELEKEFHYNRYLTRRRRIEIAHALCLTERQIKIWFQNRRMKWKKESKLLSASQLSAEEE
Chain of HOXD13 (Homo sapiens, UniProt P35453 263-343, T313R) (P35453 263-343 T313R): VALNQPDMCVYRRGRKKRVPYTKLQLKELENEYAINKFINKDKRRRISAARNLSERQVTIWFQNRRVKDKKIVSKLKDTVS
Chain of HOXA4 (Homo sapiens, UniProt Q00056 201-287, W262R) (Q00056 201-287 W262R): as the sequence (Q00056 201-287) above, with W62R counted along it
Chain of HOXA4 (Homo sapiens, UniProt Q00056 201-287, W262F) (Q00056 201-287 W262F): as the sequence (Q00056 201-287) above, with W62F counted along it
Chain of HOXA7 (Homo sapiens, UniProt P31268 116-202, W177C) (P31268 116-202 W177C): as the sequence (P31268 116-202) above, with W62C counted along it
Chain of HOXD13 (Homo sapiens, UniProt P35453 263-343) (P35453 263-343): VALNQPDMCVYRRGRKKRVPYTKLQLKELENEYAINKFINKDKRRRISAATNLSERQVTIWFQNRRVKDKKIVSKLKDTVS
Chain of HOXB6 (Homo sapiens, UniProt P17509 132-218, K202E) (P17509 132-218 K202E): as the sequence (P17509 132-218) above, with K71E counted along it
Chain of CRX (O43186 26-111 R41L): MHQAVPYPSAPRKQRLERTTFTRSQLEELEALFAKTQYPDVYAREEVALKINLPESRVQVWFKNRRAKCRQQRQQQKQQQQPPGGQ
Chain of VAX1 (Homo sapiens, UniProt Q5SQQ9 86-172, K157R) (Q5SQQ9 86-172 K157R): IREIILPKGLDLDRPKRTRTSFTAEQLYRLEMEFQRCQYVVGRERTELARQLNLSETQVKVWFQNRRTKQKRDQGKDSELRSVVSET
Chain of HOXA2 (Homo sapiens, UniProt O43364 129-215, R185K) (O43364 129-215 R185K): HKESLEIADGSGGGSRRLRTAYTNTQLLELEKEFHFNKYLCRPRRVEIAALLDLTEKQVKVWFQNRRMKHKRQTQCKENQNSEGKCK
Chain of VAX1 (Homo sapiens, UniProt Q5SQQ9 86-172, T142I) (Q5SQQ9 86-172 T142I): as the sequence (Q5SQQ9 86-172 K157R) above, with T57I, R72K counted along it
Chain of HOXA2 (Homo sapiens, UniProt O43364 129-215, R185T) (O43364 129-215 R185T): as the sequence (O43364 129-215 R185K) above, with K57T counted along it
Chain of VAX1 (Homo sapiens, UniProt Q5SQQ9 86-172) (Q5SQQ9 86-172): as the sequence (Q5SQQ9 86-172 K157R) above, with R72K counted along it
Chain of HOXA2 (Homo sapiens, UniProt O43364 129-215) (O43364 129-215): as the sequence (O43364 129-215 R185K) above, with K57R counted along it
Chain of HOXA2 (Homo sapiens, UniProt O43364 129-215, Y150S) (O43364 129-215 Y150S): as the sequence (O43364 129-215 R185K) above, with Y22S, K57R counted along it

Sequence: ACGATTAT
- binding signal [1]: 10.5 upbm affinity estimate (log intensity, higher = more binding, comparable within an allelic series)
- binding signal [2]: 10.7 upbm affinity estimate (log intensity, higher = more binding, comparable within an allelic series)

Sequence: ATTATTAC
- binding signal [3]: 10 upbm affinity estimate (log intensity, higher = more binding, comparable within an allelic series)
- binding signal [4]: 12.5 upbm affinity estimate (log intensity, higher = more binding, comparable within an allelic series)
- binding signal [5]: 11.2 upbm affinity estimate (log intensity, higher = more binding, comparable within an allelic series)
- binding signal [6]: 12.1 upbm affinity estimate (log intensity, higher = more binding, comparable within an allelic series)
- binding signal [7]: 10 upbm affinity estimate (log intensity, higher = more binding, comparable within an allelic series)
- binding signal [8]: 12.6 upbm affinity estimate (log intensity, higher = more binding, comparable within an allelic series)
- binding signal [9]: 12.5 upbm affinity estimate (log intensity, higher = more binding, comparable within an allelic series)
- binding signal [10]: 11.6 upbm affinity estimate (log intensity, higher = more binding, comparable within an allelic series)
- binding signal [11]: 11 upbm affinity estimate (log intensity, higher = more binding, comparable within an allelic series)
- binding signal [12]: 8.99 upbm affinity estimate (log intensity, higher = more binding, comparable within an allelic series)
- binding signal [13]: 11.7 upbm affinity estimate (log intensity, higher = more binding, comparable within an allelic series)

Sequence: ATTAACGA
- binding signal [3]: 10 upbm affinity estimate (log intensity, higher = more binding, comparable within an allelic series)
- binding signal [14]: 10.6 upbm affinity estimate (log intensity, higher = more binding, comparable within an allelic series)
- binding signal [4]: 12.6 upbm affinity estimate (log intensity, higher = more binding, comparable within an allelic series)
- binding signal [6]: 12.2 upbm affinity estimate (log intensity, higher = more binding, comparable within an allelic series)
- binding signal [15]: 11.5 upbm affinity estimate (log intensity, higher = more binding, comparable within an allelic series)
- binding signal [16]: 12.4 upbm affinity estimate (log intensity, higher = more binding, comparable within an allelic series)
- binding signal [17]: 12 upbm affinity estimate (log intensity, higher = more binding, comparable within an allelic series)
- binding signal [8]: 12.5 upbm affinity estimate (log intensity, higher = more binding, comparable within an allelic series)
- binding signal [18]: 10.7 upbm affinity estimate (log intensity, higher = more binding, comparable within an allelic series)
- binding signal [9]: 12.5 upbm affinity estimate (log intensity, higher = more binding, comparable within an allelic series)
- binding signal [19]: 13.3 upbm affinity estimate (log intensity, higher = more binding, comparable within an allelic series)
- binding signal [20]: 13.6 upbm affinity estimate (log intensity, higher = more binding, comparable within an allelic series)
- binding signal [10]: 12.1 upbm affinity estimate (log intensity, higher = more binding, comparable within an allelic series)
- binding signal [11]: 10.9 upbm affinity estimate (log intensity, higher = more binding, comparable within an allelic series)
- binding signal [21]: 10.9 upbm affinity estimate (log intensity, higher = more binding, comparable within an allelic series)
- binding signal [22]: 11.4 upbm affinity estimate (log intensity, higher = more binding, comparable within an allelic series)
- binding signal [23]: 12 upbm affinity estimate (log intensity, higher = more binding, comparable within an allelic series)

Sequence: GTAATAAA
- binding signal [3]: 10.1 upbm affinity estimate (log intensity, higher = more binding, comparable within an allelic series)
- binding signal [4]: 13.2 upbm affinity estimate (log intensity, higher = more binding, comparable within an allelic series)
- binding signal [5]: 11.4 upbm affinity estimate (log intensity, higher = more binding, comparable within an allelic series)
- binding signal [6]: 13 upbm affinity estimate (log intensity, higher = more binding, comparable within an allelic series)
- binding signal [7]: 9.9 upbm affinity estimate (log intensity, higher = more binding, comparable within an allelic series)
- binding signal [24]: 12.6 upbm affinity estimate (log intensity, higher = more binding, comparable within an allelic series)
- binding signal [8]: 13.3 upbm affinity estimate (log intensity, higher = more binding, comparable within an allelic series)
- binding signal [25]: 11 upbm affinity estimate (log intensity, higher = more binding, comparable within an allelic series)
- binding signal [9]: 13.2 upbm affinity estimate (log intensity, higher = more binding, comparable within an allelic series)
- binding signal [26]: 12.1 upbm affinity estimate (log intensity, higher = more binding, comparable within an allelic series)
- binding signal [10]: 12.6 upbm affinity estimate (log intensity, higher = more binding, comparable within an allelic series)
- binding signal [27]: 11.9 upbm affinity estimate (log intensity, higher = more binding, comparable within an allelic series)
- binding signal [28]: 12.3 upbm affinity estimate (log intensity, higher = more binding, comparable within an allelic series)
- binding signal [11]: 11.4 upbm affinity estimate (log intensity, higher = more binding, comparable within an allelic series)
- binding signal [12]: 8.79 upbm affinity estimate (log intensity, higher = more binding, comparable within an allelic series)
- binding signal [13]: 11.8 upbm affinity estimate (log intensity, higher = more binding, comparable within an allelic series)

Sequence: CGGGCGCA
- binding signal [1]: 7.97 upbm affinity estimate (log intensity, higher = more binding, comparable within an allelic series)
- binding signal [29]: 7.92 upbm affinity estimate (log intensity, higher = more binding, comparable within an allelic series)
- binding signal [15]: 7.91 upbm affinity estimate (log intensity, higher = more binding, comparable within an allelic series)
- binding signal [30]: 6.81 upbm affinity estimate (log intensity, higher = more binding, comparable within an allelic series)
- binding signal [31]: 6.96 upbm affinity estimate (log intensity, higher = more binding, comparable within an allelic series)
- binding signal [32]: 6.94 upbm affinity estimate (log intensity, higher = more binding, comparable within an allelic series)

Sequence: CCCGGTTC
- binding signal [3]: 8.56 upbm affinity estimate (log intensity, higher = more binding, comparable within an allelic series)
- binding signal [14]: 9.88 upbm affinity estimate (log intensity, higher = more binding, comparable within an allelic series)
- binding signal [4]: 9.5 upbm affinity estimate (log intensity, higher = more binding, comparable within an allelic series)
- binding signal [17]: 9.82 upbm affinity estimate (log intensity, higher = more binding, comparable within an allelic series)
- binding signal [24]: 8.35 upbm affinity estimate (log intensity, higher = more binding, comparable within an allelic series)
- binding signal [8]: 9.62 upbm affinity estimate (log intensity, higher = more binding, comparable within an allelic series)
- binding signal [9]: 9.59 upbm affinity estimate (log intensity, higher = more binding, comparable within an allelic series)
- binding signal [20]: 9.74 upbm affinity estimate (log intensity, higher = more binding, comparable within an allelic series)
- binding signal [28]: 8.47 upbm affinity estimate (log intensity, higher = more binding, comparable within an allelic series)
- binding signal [11]: 9.68 upbm affinity estimate (log intensity, higher = more binding, comparable within an allelic series)
- binding signal [22]: 9.9 upbm affinity estimate (log intensity, higher = more binding, comparable within an allelic series)

Sequence: CTAATCGC
- binding signal [1]: 11.2 upbm affinity estimate (log intensity, higher = more binding, comparable within an allelic series)
- binding signal [29]: 12.3 upbm affinity estimate (log intensity, higher = more binding, comparable within an allelic series)
- binding signal [15]: 11.3 upbm affinity estimate (log intensity, higher = more binding, comparable within an allelic series)
- binding signal [33]: 11.6 upbm affinity estimate (log intensity, higher = more binding, comparable within an allelic series)

Sequence: CAATAAAA
- binding signal [3]: 10.1 upbm affinity estimate (log intensity, higher = more binding, comparable within an allelic series)
- binding signal [4]: 13.2 upbm affinity estimate (log intensity, higher = more binding, comparable within an allelic series)
- binding signal [6]: 12.9 upbm affinity estimate (log intensity, higher = more binding, comparable within an allelic series)
- binding signal [34]: 11.2 upbm affinity estimate (log intensity, higher = more binding, comparable within an allelic series)
- binding signal [24]: 12.7 upbm affinity estimate (log intensity, higher = more binding, comparable within an allelic series)
- binding signal [8]: 13.2 upbm affinity estimate (log intensity, higher = more binding, comparable within an allelic series)
- binding signal [25]: 11.2 upbm affinity estimate (log intensity, higher = more binding, comparable within an allelic series)
- binding signal [9]: 13.2 upbm affinity estimate (log intensity, higher = more binding, comparable within an allelic series)
- binding signal [26]: 12.5 upbm affinity estimate (log intensity, higher = more binding, comparable within an allelic series)
- binding signal [10]: 12.5 upbm affinity estimate (log intensity, higher = more binding, comparable within an allelic series)
- binding signal [27]: 12.3 upbm affinity estimate (log intensity, higher = more binding, comparable within an allelic series)
- binding signal [28]: 12.4 upbm affinity estimate (log intensity, higher = more binding, comparable within an allelic series)
- binding signal [11]: 11.7 upbm affinity estimate (log intensity, higher = more binding, comparable within an allelic series)

Sequence: ATAATCGG
- binding signal [1]: 10.6 upbm affinity estimate (log intensity, higher = more binding, comparable within an allelic series)
- binding signal [15]: 10.7 upbm affinity estimate (log intensity, higher = more binding, comparable within an allelic series)

Sequence: AACCGATT
- binding signal [1]: 10.1 upbm affinity estimate (log intensity, higher = more binding, comparable within an allelic series)
- binding signal [15]: 10.3 upbm affinity estimate (log intensity, higher = more binding, comparable within an allelic series)
